Experimental findings from PubChem BioAssay AID651814 (National Center for Advancing Translational Sciences (NCATS), 2012) are described below.

Structures are written as SMILES. Among all 2,100 compounds or so, about 590 (28%) were called active. Roughly 42% stayed inconclusive and do not appear here. Calls follow the shape of the dose curve; as a rule, active = well fitted inhibition curve with a large enough effect; inconclusive = small, poorly fitted or top-dose-only effect; inactive = flat fitted curve, though single readings scatter. The list shows a part of the results.
Potency is read from the fitted curve at half-maximal effect.

Sequence of DNA dC->dU-editing enzyme APOBEC-3F (Homo sapiens) (Q8IUX4 whole entry, looked up): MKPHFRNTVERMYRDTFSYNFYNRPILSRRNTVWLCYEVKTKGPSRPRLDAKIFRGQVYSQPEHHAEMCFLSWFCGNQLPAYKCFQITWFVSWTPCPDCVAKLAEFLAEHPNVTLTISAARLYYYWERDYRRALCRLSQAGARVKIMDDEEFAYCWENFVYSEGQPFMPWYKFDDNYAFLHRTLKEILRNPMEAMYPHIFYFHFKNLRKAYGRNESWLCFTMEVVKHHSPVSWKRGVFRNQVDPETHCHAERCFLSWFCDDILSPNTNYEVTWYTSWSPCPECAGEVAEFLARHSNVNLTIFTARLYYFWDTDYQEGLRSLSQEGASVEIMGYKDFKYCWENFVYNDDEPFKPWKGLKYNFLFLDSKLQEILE

The target of this assay is DNA dC->dU-editing enzyme APOBEC-3F (Homo sapiens) (UniProt Q8IUX4). The experiment in a line: qHTS for inhibitors of Vif-A3F interactions: Cherry picks. Also: nearly all actives have a fitted effect of over 70% in size.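 As to max response: % of control where 0% means no effect; active compounds raise eYFP fluorescence by blocking Vif-driven A3F loss.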 To be noted: HeLa A3F-eYFP + Vif (tagged APOBEC3F with the HIV-1 protein that degrades it), eYFP fluorescence, 24 h. Put shortly:
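HeLa cells stably expressing A3F-eYFP plus Vif, cultured overnight, then exposed to compounds at several concentrations for 24 h at 37 deg C. Reduced Vif-driven degradation read as rising eYFP fluorescence (488 nm ex/500-530 nm em) by laser-scanning cytometry; MG132 as positive control.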
`COc1cc(N(C)C)c(OC)cc1/C=C/c1ccnc2ccccc12`: the Potency was 20.6 µM (active).
Turning to `CCOc1ccc(-c2cc(C(=O)N/N=C(\C)c3cccnc3)c3ccccc3n2)cc1`, the max response is -8.69% (inactive).
As for `CCN(CC)c1ccc(/C=C/c2ccnc3ccccc23)cc1`, the Potency is 6.51 µM (active).
On the same count and under the same terms, under `Cc1sc(NC(=O)c2sc3nc4c(C)cccc4cc3c2N)c(C#N)c1C` stands 17.7 µM (active).
As for `O=C(Nc1ccccc1OC(=O)c1ccccc1)c1ccccc1`, the Potency is 17.7 µM (active).
For `CCOC(=O)c1ccc(NC(=O)CSc2nc(-c3cccs3)cc(C(F)(F)F)c2C#N)cc1`, the Potency was 16.4 µM (active).
As for `CNCC(O)Cn1c2c(c3ccccc31)CCCC2` (stereo not drawn), the max response was 1.63% (inactive).
Consider `COc1ccc(CCNC(=O)CC2(CC3=NS(=O)(=O)c4ccccc4N3)CCCC2)cc1OC`, for which the max response is -0.97% (inactive).
As for `C=CCn1cc(/C=C/c2cc[n+](C)cc2)c2ccccc21`, the Potency is 2.23 µM (active).
Turning to `S=C(NCCSCc1ccc(Cl)cc1)Nc1ccccc1`, the max response is -0.773% (inactive).
As to `O=S(=O)(Nc1nc2ccccc2nc1N1CCN(c2ccccc2)CC1)c1ccc(F)cc1`, the max response was -24.2% (inactive).
On to `CN(C)c1ccc(/C=C(/C#N)C(=O)NCc2ccccc2)o1`, for which the Potency was 14.6 µM (active).
Take `Cc1ccc(S(=O)c2ccc([N+](=O)[O-])c3nonc23)cc1` (stereo not drawn): the Potency is 18.4 µM (active).
Take `CCN1/C(=C\C=C(C(C)=O)C(C)=O)Sc2ccccc21`: the Potency is 18.4 µM (active).
For the compound `COc1ccc(NC(=O)/C(C#N)=C\C=C\c2ccco2)cc1`, the max response is -29.2% (inactive).
For `O=S(=O)(Nc1nc2ccccc2nc1OCC(F)(F)F)c1cccs1`, the max response is -0.45% (inactive).
In the case of `Cc1ccc(C(=O)O)cc1Nc1nc2ccccc2n2nnnc12`, the max response was -4.15% (inactive).
Regarding `COc1ccc(N/C=C2\C(=O)CCc3c2oc2cc(Cl)c(O)c(Cl)c32)cc1`, the max response is -28.6% (inactive).
As for `COc1ccccc1/C=C/C=N/n1c(-c2ccc(C)cc2)n[nH]c1=S`, the max response is -22% (inactive).
For `O=[N+]([O-])c1ccc(N/N=C\c2cccn2-c2ccccc2)nc1`, the Potency is 14 µM (active).
The same measure, in the same setting: to `C(=C\c1c[nH]c2ccccc12)/c1ccc2ccccc2n1` belongs 23.1 µM (active).
Turning to `CCOC(=O)C1CCCN(C(=O)c2ccc3nc(-c4cccc(OC)c4)oc3c2)C1` (stereo not drawn), the max response is -18.5% (inactive).
As to `Cc1ccc2c(c1C)NC(=O)CC(c1ccccc1O)=N2`, the max response is 0.01% (inactive).
The same measure, in the same setting: to `COCCCNC(=S)N/N=C/c1cccc(OC)c1O` belongs -1.71% (inactive).
Regarding `ClCC1NCC(c2ccccc2Cl)c2c1[nH]c1ccccc21` (stereo not drawn), the max response is -5.81% (inactive).
`O=C(N=c1ccn(-c2nc3ccccc3nc2NS(=O)(=O)c2ccccc2)cc1)c1cccs1`: the max response was -18.4% (inactive).
Regarding `COCc1cc(C)nc(SCC(=O)Nc2ccc3[nH]c(=O)[nH]c3c2)c1C#N`, the max response was 0.302% (inactive).
In the case of `COc1ccc(-c2csc(NC(=S)NC(=O)/C=C/c3ccco3)n2)cc1Br`, the Potency was 7.04 µM (active).
`C=CCN1C(=O)/C(=C/c2ccc(O)c(OC)c2)S/C1=N/c1nccs1`: the max response is -0.164% (inactive).
Regarding `CSc1cccc(NC(=O)c2cc3c(COC(C)=O)cnc(C)c3oc2=O)c1`, the max response is -5.04% (inactive).
Consider `O=C(NCC1CCCO1)c1nn2c(C(F)(F)F)cc(-c3cc(Br)cs3)nc2c1Br` (stereo not drawn), for which the Potency is 11.6 µM (active).
As for `CCCOc1ccc(NC(=O)CC2C(=O)N(c3ccc(OCC)cc3)C(=S)N2C2CC2)cc1` (stereo not drawn), the max response is -28% (inactive).
With `COc1ccc(NC(=O)CSc2nc3c(oc4ccccc43)c(=O)n2Cc2ccco2)cc1Cl`, the Potency was 14.6 µM (active).
In the case of `N#CCSc1ccccc1NC(=O)COC(=O)CCNC(=O)c1ccc([N+](=O)[O-])cc1`, the max response is -12% (inactive).
Regarding `Cc1c(NC(=O)c2csc3c2CCCC3)c(=O)n(-c2ccccc2)n1C`, the max response is 0.352% (inactive).
As to `CC1C/C(=C/c2cccs2)C(=O)/C(=C/c2cccs2)C1` (stereo not drawn), the max response is -0.33% (inactive).
For the compound `O=C(NC1C/C(=N/O)c2cc3c(cc21)OCO3)C(F)(F)F` (stereo not drawn), the max response is 0.0424% (inactive).
With `C[n+]1ccc(/C=C/c2c[nH]c3ccccc23)cc1`, the Potency was 9.2 µM (active).
The same measure, in the same setting: to `CCN(CC)c1ccc(/C=C/c2cc(-c3ccccc3)c3ccccc3n2)cc1` belongs 5.59 µM (active).
The same measure, in the same setting: to `O=[N+]([O-])c1ccc(/C=C/C2=NN(c3ccccc3)C(c3ccco3)C2)o1` (stereo not drawn) belongs 2.59 µM (active).
With `CCCCCCNc1ccc(/C=C/c2ccnc3ccccc23)cc1`, the Potency was 18.4 µM (active).
For the compound `CCCCn1c(N)c(N(CC(C)C)C(=O)Cc2ccc(S(=O)(=O)N3CCOCC3)s2)c(=O)[nH]c1=O`, the Potency was 23.1 µM (active).
Take `CN(Cc1cnn(Cc2ccccc2)c1)C(=O)c1cccc(S(=O)(=O)N2CCOCC2)c1`: the max response was -22% (inactive).
As to `Cc1cc(NC(=O)CSc2nc3c(C)cccc3cc2C#N)no1`, the Potency is 7.31 µM (active).
With `CC[n+]1cc(C)ccc1/C=C/c1ccc(N(C)C)cc1`, the Potency was 8.86 µM (active).
Consider `CC[N+](C)(C)c1ccc(/C=C/c2ccncc2)cc1`, for which the Potency is 4.11 µM (active).
Consider `C[n+]1cc(C(=O)N2CCCCC2)ccc1/C=C/c1c[nH]c2ccccc12`, for which the Potency is 14 µM (active).
`COc1ccccc1-c1noc(-c2ccc(NCc3ccco3)c([N+](=O)[O-])c2)n1`: the Potency is 14.6 µM (active).
`N#CC(C(=O)NCc1ccccc1)c1nc2ccccc2nc1N1CCCC1` (stereo not drawn): the max response is -25.3% (inactive).
As to `O=[N+]([O-])c1cc(-c2nc(-c3ccccc3)no2)ccc1NCc1ccco1`, the Potency was 8.2 µM (active).
Take `COc1ccc(C(=O)c2cc([N+](=O)[O-])ccc2N2CCCC2)cc1`: the max response was -19.8% (inactive).
As for `O=C(NC1CC1)c1cccc2c1C(=O)c1ccc(N3CCC(Cc4ccccc4)CC3)cc1S2(=O)=O`, the Potency is 20.6 µM (active).
For the compound `CC(C)NC(=S)N/N=C/c1sc(N2CCCCC2)nc1-c1cccs1`, the Potency was 16.4 µM (active).
Take `Cc1ccc(-c2nc3ncccc3o2)cc1NC(=O)c1ccc([N+](=O)[O-])o1`: the max response is -17.2% (inactive).
As for `CCOc1ccc(CCNC(=O)c2ccc(Cn3c(=O)c4cccn4c4cccnc43)cc2)cc1`, the Potency was 16.4 µM (active).
`N#CC(C#N)=C1C=C2C=C(N3CCOCC3)CCC2CC1` (stereo not drawn): the max response is 0.0461% (inactive).
As to `COc1ccc2o/c(=N/NC(=O)c3cccs3)c(C(N)=O)cc2c1`, the Potency was 3.96 µM (active).
Same read-out and setting: to `Nc1c(C(=O)N/N=C/c2cccnc2)oc2nc(-c3ccccc3)cc(-c3ccco3)c12` belongs 13 µM (active); to `CCOc1cc(/C=C(/C#N)C(=O)Nc2ccc(O)cc2)cc(Br)c1O`, 15.8 µM (active).
`COc1ccc(NC(=S)Nc2ncccc2C)c(OC)c1`: the max response is 0.806% (inactive).
As to `C=C(C)CNC(=S)NNC(=O)c1ccco1`, the max response is 4.89% (inactive).
In the case of `Cc1ccc2nc(/C(C#N)=C/c3ccc(-c4cccc([N+](=O)[O-])c4)o3)[nH]c2c1`, the max response was -29.2% (inactive).
Take `CCN(CC)c1nc2cc(OC)ccc2cc1C#N`: the max response is -15.5% (inactive).
Regarding `CC(C)C1C(=O)N(Cc2cn(CCC3OCCCO3)nn2)CCS(=O)(=O)N1Cc1ccc(-c2cccc(CO)c2)cc1` (stereo not drawn), the max response is -10.5% (inactive).
The same measure, in the same setting: to `Cc1sc2nc(CSCC(=O)Nc3ccccc3C#N)[nH]c(=O)c2c1C` belongs -12.7% (inactive).
On to `CC(C)n1cc(/C=C/c2cc[n+](C)cc2)c2ccccc21`, for which the Potency was 1.4 µM (active).
Regarding `Cc1cc(/C=C2\NC(=S)N(C)C2=O)ccc1N1CCCC1`, the Potency was 12.5 µM (active).
As to `CC(C)(C)c1ccc(Cn2c(=O)cnc3ccccc32)cc1`, the max response is -25.6% (inactive).
With `O=C(O)c1ccccc1N/N=C/c1c(Sc2nnnn2-c2ccccc2)nc2ccccn2c1=O`, the Potency is 9.94 µM (active).
Consider `Cc1cccc(C)c1Nc1nc2ccccc2nc1NS(=O)(=O)c1ccccc1`, for which the max response was -12.4% (inactive).
As for `CCOC(=O)c1cc(-c2ccccc2C)n(CC2CC(c3ccc(OC)cc3)=NO2)n1` (stereo not drawn), the max response was 6% (inactive).
As for `NC(=O)CSc1nc2c(sc3ccccc32)c(=O)n1CCCC(=O)NCC1CCCO1` (stereo not drawn), the max response was 3.7% (inactive).
Consider `Cc1cccc(N=C2NC(=O)/C(=C/c3cccn3C)S2)c1`, for which the max response is -9.23% (inactive).
As to `Cc1ccc(Nc2nc(-c3cccnc3)nc3ccccc23)cc1`, the max response was -12.4% (inactive).
For `CN(C)c1ccc(/C=N/NC(=O)c2cc(-c3ccc4c(c3)OCO4)n[nH]2)cc1`, the Potency was 17.7 µM (active).
`N#CC1=C(S)N(c2ccc(F)cc2)C2(CCCCC2)NC1=O`: the max response was 2.73% (inactive).
Regarding `CC[n+]1c(/C=C/Nc2ccccc2)oc2ccc(OC)cc21`, the Potency is 20.6 µM (active).
Take `Cc1ccc(F)c(S(=O)(=O)NC(=O)C2(C)CCN2C(=O)Cc2ccc(Cl)cc2Cl)c1` (stereo not drawn): the max response was 0.983% (inactive).
